40 compounds from PubChem BioAssay (EPA / NIEHS) can be followed below.

Records with an inconclusive call do not appear. Active and inactive are the calls of the source. The calls were made as follows: active = hit-call score of the fitted dose curve at least 0.9, where 1 is the maximum; inconclusive = response in the unintended direction; inactive = score below 0.9.

Read-out in the experiment: xenobiotic metabolism (CYP1A2), CYP1A2 (gene 1544)
Nature of the experiment: CLD_CYP1A2_24hr: CellzDirect (CLD) Gene Expression Assay for xenobiotic metabolism (CYP1A2) at 24 hours (AID 2283683). The method, then:
CLD_24hr is a cell-based, multiplexed-readout assay that uses hepatocyte, a human liver primary cell, with measurements taken at 24 hours after chemical dosing in a 96-well plate.CLD_CYP1A2_24hr is one of 16 assay component(s) measured or calculated from the CLD_24hr assay. It is designed to make measurements of mRNA induction, a form of inducible reporter, as detected with chemiluminescence signals by Quantitative Nuclease Protection Assay (qNPA) technology.Data from the assay component CLD_CYP1A2_24hr was analyzed at the endpoint, CLD_CYP1A2_24hr, in the positive analysis fitting direction relative to DMSO as the negative control and baseline of activity. Using a type of inducible reporter, gain-of-signal activity can be used to understand changes in the reporter gene as they relate to the gene CYP1A2. Furthermore, this assay endpoint can be referred to as a primary readout. To generalize the intended target to other relatable targets, this assay endpoint is annotated to the cyp intended target family, where subfamily is xenobiotic metabolism.
Human hepatocyte cultures were treated daily for two consecutive days with fresh dosing solutions containing appropriate concentrations of the 320 ToxCast chemicals (chemical identities were blinded to CellzDirect and other ToxCast collaborators), vehicle control (0.2% DMSO), and positive control inducers as summarized in Table 1. Due to the large number of treatment groups and chemicals examined, the ToxCast chemicals were divided into two groups (spanning two independent cultures of hepatocytes from separate donor preparations (Hu778: ToxCast plates 1 and 2; Hu776: ToxCast plates 3 and 4). Each preparation of human hepatocyte cultures was treated with respective vehicle control, medium only control, set of six positive controls/reference chemicals for the five hepatic receptor pathways, and a subset of eight of the ToxCast chemicals (indoxacarb, pyrithiobac-sodium, norflurazon, cyhalofop-butyl, methomyl, thiram, acetochlor, and propiconazole). These replicate data, coupled with internal replicates designed within the blinded ToxCast chemical library, provided additional data to evaluate interindividual differences between hepatocyte preparations and their potential impact on chemical profiles.Cell morphology and integrity were evaluated using phase-contrast microscopy as an indicator of hepatocyte cell health (Tyson & Green, 1987). Cultures for each treatment group (i.e., media, vehicle [0.2% DMSO], positive control inducers [multiple concentrations], and the ToxCast chemicals [multiple concentrations]) were observed and cell morphology was assessed relative to vehicle control cultures at each harvest time point (0, 6, 24, or 48 h). […] Images were evaluated at the conclusion of the study to assess changes in cell integrity and account for the effects of chemical exposure on uncharacteristic changes in concentration-dependent gene expression profiles. The results from these determinations of apparent cytotoxicity were annotated (yes/no) alongside the corresponding qNPA data for reference.At the conclusion of each treatment period, hepatocyte cultures (96-well) were washed with 1 volume of HBSS, lysed by addition of 25 ul ArrayPlate lysis buffer (HTG, Tucson, AZ), and 70 ul/well of Denaturation Oil, denatured by incubation at 95C for 10 min, and frozen at approximately -70C until analysis by nuclease protection assay (qNPA) (Roberts et al., 2007). For qNPA analysis, cell lysates were thawed at 50C for approximately 30 min, qNPA probes were added, and samples were incubated at 95C for 10 min to begin the detection process by denaturing the target RNA, dissociating the duplexes and secondary structure hybridization. At the conclusion of the hybridization period, S1 nuclease reagent was added to each sample to digest all nonprotected nucleotides at 50C for 60-90 min. […]
As for `CNC(=O)Oc1cccc2ccccc12`, the AC50 was 2.83 µM (active).

Turning to `COc1cc(Cl)c(OC)cc1Cl`, the outcome was inactive.

Take `COC(=O)c1c(C(F)F)nc(C(F)(F)F)c(C2=NCCS2)c1CC(C)C`: the AC50 is 9.96 µM (active).

For the compound `CC1(C)CON(Cc2ccccc2Cl)C1=O`, the result was inactive.

For `CCOc1nc(C(Cl)(Cl)Cl)ns1`, the compound was called inactive.

Regarding `Cc1cnc(C2=NC(C)(C(C)C)C(=O)N2)c(C(=O)O)c1` (stereo not given), the outcome was inactive.

As for `COC(=O)N(C(=O)N1CO[C@@]2(C(=O)OC)Cc3cc(Cl)ccc3C2=N1)c1ccc(OC(F)(F)F)cc1`, the AC50 is 1.28 µM (active).

As to `CCN(CC)c1nc(C)cc(OP(=S)(OC)OC)n1`, the AC50 is 3.97 µM (active).

As for `CC(C)Oc1cccc(NC(=O)c2ccccc2C(F)(F)F)c1`, the AC50 was 20 µM (active).

As to `CC1(C)C(C=C(Cl)Cl)C1C(=O)OC(C#N)c1cccc(Oc2ccccc2)c1` (stereo not given), the AC50 is 11 µM (active).

For the compound `CSC(=O)c1c(C(F)F)nc(C(F)(F)F)c(C(=O)SC)c1CC(C)C`, the AC50 is 5.33 µM (active).

Turning to `Clc1nc(Cl)nc(Nc2ccccc2Cl)n1`, the call was inactive.

With `CCSC(=O)N1CCCCCC1`, the compound was called inactive.

As to `CS(=O)(=O)c1cc(C(F)(F)F)ccc1C(=O)c1cnoc1C1CC1`, the compound was classed as inactive.

With `CCOc1cc(C(C)(C)C)ccc1C1COC(c2c(F)cccc2F)=N1` (stereo not given), the AC50 is 15.7 µM (active).

In the case of `Cc1nc(N(C)C)nc(OC(=O)N(C)C)c1C`, the AC50 was 3.66 µM (active).

In the case of `CCCCC(O)(Cn1cncn1)c1ccc(Cl)cc1Cl` (stereo not given), the AC50 is 1.9 µM (active).

With `CCNP(=S)(OC)O/C(C)=C/C(=O)OC(C)C` (stereo not given), the AC50 was 4.58 µM (active).

As for `CNC(=O)N(C)c1nnc(C(C)(C)C)s1`, the outcome was inactive.

As for `CS(=O)(=O)c1ccc(C(=O)C2C(=O)CCCC2=O)c([N+](=O)[O-])c1`, the call was inactive.

As to `CCCN(CC)CC1COC2(CCC(C(C)(C)C)CC2)O1` (stereo not given), the AC50 was 0.583 µM (active).

For the compound `CCOP(=O)(OCC)Oc1nc(Cl)c(Cl)cc1Cl`, the AC50 is 3.42 µM (active).

`C=C(C)CN(CC)c1c([N+](=O)[O-])cc(C(F)(F)F)cc1[N+](=O)[O-]`: the outcome was inactive.

For the compound `Nc1cnn(-c2ccccc2)c(=O)c1Cl`, the concentration at half-maximal activity (AC50) was 5.8 µM (active).

Take `CCC(C)n1c(=O)[nH]c(C)c(Br)c1=O` (stereo not given): the AC50 was 7.45 µM (active).

As to `O=C1C2CC=CCC2C(=O)N1SC(Cl)(Cl)Cl` (stereo not given), the result was inactive.

As for `COc1cc(OC)nc(NC(=O)NS(=O)(=O)c2ncccc2OCC(F)(F)F)n1`, the result was inactive.

Take `CC(C)N1C(=O)N(c2ccccc2)CSC1=NC(C)(C)C`: the result was inactive.

Turning to `Cc1cc(C)nc(Nc2ccccc2)n1`, the concentration at half-maximal activity (AC50) was 5.77 µM (active).

As to `CC(C)=CC1C(C(=O)OCc2coc(Cc3ccccc3)c2)C1(C)C` (stereo not given), the call was inactive.

For `COP(=S)(OC)Oc1ccc([N+](=O)[O-])c(C)c1`, the AC50 is 1.38 µM (active).

Regarding `CCOC(=O)C(C)OC(=O)c1cc(Oc2ccc(C(F)(F)F)cc2Cl)ccc1[N+](=O)[O-]` (stereo not given), the AC50 is 4.61 µM (active).

Turning to `N#Cc1c[nH]cc1-c1cccc2c1OC(F)(F)O2`, the AC50 is 1.56 µM (active).

Regarding `CCN(CC)C(=O)C(C)Oc1cccc2ccccc12` (stereo not given), the AC50 is 8.79 µM (active).

On to `CCNC(=O)NC(=O)C(C#N)=NOC`, for which the outcome was inactive.

In the case of `CC(C)N1C(=O)c2ccccc2NS1(=O)=O`, the call was inactive.

Turning to `Clc1cccc(C(Cl)(Cl)Cl)n1`, the result was inactive.

For `CC(C)(C)C(=O)C(Oc1ccc(Cl)cc1)n1cncn1` (stereo not given), the half-maximal activity concentration (AC50) was 9.31 µM (active).

With `COC(=O)NC(=S)Nc1ccccc1NC(=S)NC(=O)OC`, the AC50 is 12.2 µM (active).

On to `O=C(Nc1ccccc1-c1ccc(Cl)cc1)c1cccnc1Cl`, for which the AC50 was 6.74 µM (active).
